# KinaseGlo FLuc – Kinase-Glo luciferase inhibition (counter-screen); Potency, µM (doses to about 38.3 µM), for inactives: at the highest dose activity change, negative = inhibition, usual class: inhibitors; 200,000 compounds, 0.28% hits; Kinase-Glo luciferase, ATP luminescence, 8 min; note: nearly all actives have a fitted effect of over 60% in size
#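 Luminescence was the read-out, taken after 8-minute incubation at ambient temperature. Luciferase turned over luciferin with 10 uM ATP in imidazole pH 7.2 buffer containing KCl, MgCl2, Tween 20 and BSA.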
# ALDH1A1 inh – inhibitors of human aldehyde dehydrogenase 1A1; Purified ALDH1A1, NADH fluorescence, propionaldehyde substrate; 220,000 compounds, 7.3% hits; Potency, µM (titrated, usually from 75.3 µM), without a hit: at the top dose activity, negative = inhibition, most hits filed as inhibitors; P00352; AID 1030; active = well fitted inhibition curve with a large enough effect, not every such curve was filed as active; inconclusive = small, poorly fitted or top-dose-only effect, or another doubt; inactive = no such curve, though single readings can be large or run the other way;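 note: plate controls were no enzyme wells and a reference inhibitor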
# HPGD block – inhibitors of human 15-hydroxyprostaglandin dehydrogenase (HPGD) | purified HPGD, NADH fluorescence kinetic, PGE2 substrate | Potency, µM, for inactives: top-dose activity change, negative = inhibition, most hits filed as inhibitors | P15428 | 150,000 compounds, 4.3% hits; active = well fitted inhibition curve with a large enough effect, not every such curve was filed as active; inconclusive = small, poorly fitted or top-dose-only effect, or another doubt; inactive = no such curve, though single readings can be large or run the other way
# Target sequence (P15428 whole entry, looked up): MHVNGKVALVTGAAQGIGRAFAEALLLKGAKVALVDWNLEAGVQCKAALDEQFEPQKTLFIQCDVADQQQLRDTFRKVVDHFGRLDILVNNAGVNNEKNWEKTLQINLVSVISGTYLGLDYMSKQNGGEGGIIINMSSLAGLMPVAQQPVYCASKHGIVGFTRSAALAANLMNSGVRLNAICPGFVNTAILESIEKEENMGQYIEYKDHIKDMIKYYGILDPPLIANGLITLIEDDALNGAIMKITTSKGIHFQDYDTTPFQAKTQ
#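 NADH formation kinetics: reaction with 30 uM PGE2 and 1 mM NAD+ (final), 20 nM enzyme, Tris-HCl pH 8 with Tween 20, after 15 min compound preincubation at room temperature. Fluorescence change, last versus first of five reads.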
# Lamin A splicing – modulators of lamin A splicing; HeLa LMNA splicing GFP/RFP minigene ratio, 48 h; Potency, µM (doses to about 46.1 µM), inactives show at the top dose ratio change, negative = inhibition, most hits filed as inhibitors; 200,000 compounds, 0.01% hits; AID 1487; active = well fitted inhibition curve with a large enough effect in the signal ratio, with a control signal flat, not every such curve was filed as active; inconclusive = small, poorly fitted or top-dose-only effect, or effect the other way, or a change in a side signal; the % refers to the signal ratio
#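 S3 HeLa stable clones carrying a lamin A-EGFP splicing minigene plus DsRed2 were seeded at 600 cells/well in Opti-MEM with 2% FBS, pin-dosed and incubated 48 h at 37°C. Acumen cytometry (488 nm) gave the GFP/RFP total-intensity ratio.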
# IMPase Li inh – cell-permeable IMPase inhibitors with lithium potentiation. CHO-M1 cells, IP1 TR-FRET (IP-One), carbachol + lithium. Potency, µM (top dose mostly 59.4 µM), without a hit: at the highest dose activity, negative = IMPase inhibition, hits mostly inhibitors. 210,000 compounds, 0.35% hits. AID 1457;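 note: IP1 builds up when IMPase is blocked and the TR-FRET signal falls; plate controls were basal vehicle for no effect and high inhibitor control for full effect; nearly all actives have a fitted effect of over 50% in size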
#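 Lithium-sensitised IP1 accumulation assay; M1-expressing CHO cells treated 30 min at 37C with compound. Competitive antibody detection by time-resolved FRET followed a 10 min room-temperature lysis step.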
# An asterisk follows results filed as active; ? = inconclusive; nt = not tested or not shown; ! = not active in a repeat; [ ] = dose if it differs, or a comment. A selection: hits, their analogues and other compounds. The true share with any hit is near 9%. Unless noted, calls come from the whole dose curve; as a rule, active = well fitted curve in the direction sought with a large enough effect; inconclusive = small, poorly fitted or top-dose-only effect, or another doubt; inactive = no such curve, though single readings can be large; an effect the other way counts as inactive or inconclusive. Unless noted, % is set by controls: 0 for no effect and ±100 for the full control effect; potency is the fitted concentration of half-maximal effect.
SMILES,KinaseGlo FLuc,ALDH1A1 inh,HPGD block,Lamin A splicing,IMPase Li inh
O=C(ONc1ccc(N=NC(=O)c2ccccc2O)cc1)c1ccccc1,-2.7%,?,?,4.6%,4.0%
Cc1csc(Nc2cccc3ccccc23)n1,-0.6%,?,nt,-5.8%[9.22 µM],2.8%
COc1cccc(NC(=O)C(=O)NCCc2csc3nc(-c4ccccc4C)nn23)c1,nt,nt,nt,-5.0%[46 µM],nt
CCc1nc2c(sc3nc4c(cc32)COC(C)(C)C4)c(=O)n1CCN(CC)CC,-0.6%,10µM*,nt,?,8.8%
O=C(NCc1ccc(F)cc1)c1cnc(N2CCCCC2)c2ccccc12,nt,nt,nt,19.2%[46 µM],nt
CC(C)C1CC(CCNCc2ccc(N(C)C)cc2)(c2ccccc2)CCO1 (stereo not drawn),nt,20µM*,nt,-16.2%,nt
C1CC1Cc1noc(CN2CCN(C3C4CC5CC(C4)CC3C5)CC2)n1 (stereo not drawn),0.4%,-6.4%,nt,15.7%[46 µM],23.5%
COC(=O)c1cn(C(=O)c2ccc(Br)o2)c2ccccc12,2.3%,31.6µM*,-5.0%,-13.2%,0.3%[38.3 µM]
Cc1nn(-c2ccc(N3CCOCC3)nn2)c(C)c1CCC(=O)NCc1ccc(Cl)cc1,nt,nt,nt,-8.2%[46 µM],nt
Cc1nn(CC(=O)NCc2cccc(F)c2)c(=O)c2c(C)n(-c3ccc(Cl)cc3)nc12,nt,nt,nt,-11.3%[46 µM],nt
O=C(O)C(Cc1ccccc1)N1C(=O)/C(=C/c2cccc3ccccc23)SC1=S (stereo not drawn),0.6%,?,14.1µM*,-9.1%,17.9%
Cc1ccc(/C=N/n2c(-c3cccnc3)n[nH]c2=S)s1,-0.4%,?,12.6µM*,5.4%,1.8%
O=C(CSc1nc2ccc(NC(=O)CSc3nnnn3Cc3ccccc3)cc2s1)Nc1ccccc1,2.3%,12.6µM*,?,-5.4%,-23.8%
N#CC1=C(SCC(=O)NC2CC2)NC(=O)C(C#N)C12CCCCC2 (stereo not drawn),-0.2%,12.6µM*,-4.1%,9.5%,-4.3%[38.3 µM]
CC[C@@](N)(C(=O)O)c1ccc(C(=O)O)cc1,-3.7%,7.3%,-0.2%,nt,1.2%
O=C(Cl)c1cccc([N+](=O)[O-])c1,nt,11.2µM*,-5.8%,nt,9.8%
Cc1ccc(S(=O)(=O)NCCC(=O)Nc2nccs2)cc1,-0.2%,?,nt,-16.9%[46 µM],-0.8%
O=C(CCCc1nc2ccccc2s1)NCc1ccc(F)cc1,-1.5%,?,25.1µM*,2.6%,10.7%
COCCn1nnnc1SCC(=O)c1ccc(F)cc1,0.1%,-3.6%,-9.4%,-6.0%,-1.1%
NCCC(=O)N[C@@H](Cc1cnc[nH]1)C(=O)O,6.7%,-0.3%,-9.9%,nt,6.1%
CC1(O)CC(=O)N(c2ccccc2)O1 (stereo not drawn),-1.5%,22.4µM*,-10.2%,18.7%,-14.0%[38.3 µM]
O=C(CCC(=O)c1ccccc1)NCc1ccccc1,nt,16.8%,nt,nt,nt
Cn1c(-c2ccc(F)cc2)cnc1NCc1cccc(F)c1,-3.3%,6.31µM*,15.8µM*,-1.4%,-6.4%[38.3 µM]
N#Cc1ccc(NC(=O)N2CCC(c3nc4c(nnn4Cc4cccc(Cl)c4)c(=O)[nH]3)CC2)cc1,1.1%,-10.9%,14.1µM*,?,4.3%[38.3 µM]
O=C(CSc1ncn[nH]1)NC12CC3CC(CC(C3)C1)C2,-5.1%,-14.8%,-17.9%,-2.3%,20.4%[38.3 µM]
SMILES,KinaseGlo FLuc,ALDH1A1 inh,HPGD block,Lamin A splicing,IMPase Li inh
Cc1nn(CC(=O)NCc2cccnc2)c(C)c1[N+](=O)[O-],1.6%,6.0%,nt,16.4%[46 µM],6.6%
O=C(OC1CCOC1=O)c1ccc(S(=O)(=O)N2CCCCCC2)cc1 (stereo not drawn),-2.5%,?,15.8µM*,-1.8%,16.6%[38.3 µM]
O=C(COc1ccc(Br)cc1)N1CCN(c2ccc([N+](=O)[O-])c(N3CCCCC3)c2)CC1,nt,3.98µM*,nt,?,nt
C=CCn1c(SCC(=O)NCCOC)nnc1-c1cc2c(s1)CCC(CC)C2 (stereo not drawn),4.4%,?,17.8µM*,?,2.4%
Cn1cnnc1SCC(=O)Nc1ccc2nc(SCc3ccccc3Cl)sc2c1,-2.8%,25.1µM*,-18.7%,-11.5%,6.0%
CC1=CC(=O)c2ccccc2C1=O,-6.2%,14.1µM*!,?,?,34.9%
CCCNC(=O)c1ccc2c(c1)nc(C)n2-c1cccc(C)c1,nt,nt,nt,-18.6%[46 µM],nt
